# Like-named read-outs stand apart in the source and are kept apart here.
# Assays:
# FGFR4 = settings: concentration: 1 μM, replicates: in singlicate; n = 1
# FGR = settings: concentration: 1 μM, replicates: in singlicate; n = 1
# FLT1 = settings: concentration: 1 μM, replicates: in singlicate; n = 1
# FLT3-autoinhibited = settings: concentration: 1 μM, replicates: in singlicate; n = 1
# FLT3 = settings: concentration: 1 μM, replicates: in singlicate; n = 1
# FLT4 = settings: concentration: 1 μM, replicates: in singlicate; n = 1
# FRK = settings: concentration: 1 μM, replicates: in singlicate; n = 1
# FYN = settings: concentration: 1 μM, replicates: in singlicate; n = 1
# GAK = settings: concentration: 1 μM, replicates: in singlicate; n = 1
# GCN2(Kin.Dom.2,S808G) = test system: T1, GCN2(Kin.Dom.2,S808G); settings: concentration: 1 μM, replicates: in singlicate; n = 1
# T1 construct: gene EIF2AK4
# GRK1 = settings: concentration: 1 μM, replicates: in singlicate; n = 1
# GRK2 = test system: T2, GRK2; settings: concentration: 1 μM, replicates: in singlicate; n = 1
# T2 construct: gene ADRBK1
# GRK3 = test system: T3, GRK3; settings: concentration: 1 μM, replicates: in singlicate; n = 1
# T3 construct: gene ADRBK2
# GRK4 = settings: concentration: 1 μM, replicates: in singlicate; n = 1
# GRK7 = settings: concentration: 1 μM, replicates: in singlicate; n = 1
# GSK3A = settings: concentration: 1 μM, replicates: in singlicate; n = 1
# GSK3B = settings: n = 1
# HASPIN = test system: T4, HASPIN; settings: concentration: 1 μM, replicates: in singlicate; n = 1
# T4 construct: gene GSG2
# HCK = settings: concentration: 1 μM, replicates: in singlicate; n = 1
# HIPK1 = settings: concentration: 1 μM, replicates: in singlicate; n = 1
# [1] = concentration: 1 μM, replicates: in singlicate
# 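Also: KINOMEscan kinase panel screen.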
smiles,measurement,setting,value
FC(F)(F)c1ccc(-c2cc(-c3c[nH]nc3-c3ccccn3)ccn2)cc1 [GW599550],%Inh,FGFR4,0%
same,%Inh,FGR,14%
same,%Inh,FLT1,20%
same,%Inh,FLT3-autoinhibited,0%
same,%Inh,FLT3,0%
same,%Inh,FLT4,17%
same,%Inh,FRK,0%
same,%Inh,FYN,38%
same,%Inh,GAK,46%
same,%Inh,"GCN2(Kin.Dom.2,S808G)",0%
same,%Inh,GRK1,0%
same,%Inh,GRK2,0%
same,%Inh,GRK3,33%
same,%Inh,GRK4,14%
same,%Inh,GRK7,4%
same,%Inh,GSK3A,19%
same,%Inh,GSK3B; [1],0%
same,%Inh,HASPIN,14%
same,%Inh,HCK,0%
same,%Inh,HIPK1,0%
CS(=O)(=O)CCNCc1nc(-c2ccc3ncnc(Nc4ccc(OCc5cccc(F)c5)c(Cl)c4)c3c2)cs1.Cl [GW583340],%Inh,FGFR4,0%
same,%Inh,FGR,11%
same,%Inh,FLT1,10%
same,%Inh,FLT3-autoinhibited,0%
same,%Inh,FLT3,0%
same,%Inh,FLT4,0%
same,%Inh,FRK,0%
same,%Inh,FYN,35%
same,%Inh,GAK,19%
same,%Inh,"GCN2(Kin.Dom.2,S808G)",0%
same,%Inh,GRK1,0%
same,%Inh,GRK2,0%
same,%Inh,GRK3,28%
same,%Inh,GRK4,0%
same,%Inh,GRK7,0%
same,%Inh,GSK3A,0%
same,%Inh,GSK3B; [1],1%
same,%Inh,HASPIN,0%
same,%Inh,HCK,0%
same,%Inh,HIPK1,0%
O=C(NCCCN1CCCC1=O)c1cnc(NCc2cc(Cl)ccc2Cl)nc1NC1CCNCC1,%Inh,FGFR4,0%
same,%Inh,FGR,1%
same,%Inh,FLT1,0%
same,%Inh,FLT3-autoinhibited,0%
same,%Inh,FLT3,0%
same,%Inh,FLT4,7%
same,%Inh,FRK,0%
same,%Inh,FYN,6%
same,%Inh,GAK,0%
same,%Inh,"GCN2(Kin.Dom.2,S808G)",0%
same,%Inh,GRK1,33%
same,%Inh,GRK2,2%
same,%Inh,GRK3,22%
same,%Inh,GRK4,0%
same,%Inh,GRK7,68%
same,%Inh,GSK3A,0%
same,%Inh,GSK3B; [1],0%
same,%Inh,HASPIN,0%
same,%Inh,HCK,3%
same,%Inh,HIPK1,5%
Nc1n[nH]c2nnc(-c3ccccc3)cc12 [SB-517389],%Inh,FGFR4,14%
same,%Inh,FGR,29%
same,%Inh,FLT1,12%
same,%Inh,FLT3-autoinhibited,1%
same,%Inh,FLT3,0%
same,%Inh,FLT4,0%
same,%Inh,FRK,6%
same,%Inh,FYN,28%
same,%Inh,GAK,10%
same,%Inh,"GCN2(Kin.Dom.2,S808G)",10%
same,%Inh,GRK1,0%
same,%Inh,GRK2,0%
same,%Inh,GRK3,0%
same,%Inh,GRK4,0%
same,%Inh,GRK7,0%
same,%Inh,GSK3A,71%
same,%Inh,GSK3B; 1 µM,19%
same,%Inh,HASPIN,0%
same,%Inh,HCK,0%
same,%Inh,HIPK1,56%

# Reference: PMC5540273 (PLoS ONE, 2017)
